pPAFAH FP inh: inhibitors of human plasma PAF acetylhydrolase (pPAFAH); AID 463082; recombinant pPAFAH, FP-rhodamine probe fluorescence polarization; inhibition, % at 3.39 µM; 1.5% of 330,000 active; Q13093;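 active = inhibition above the mean inhibition across the screen plus 3 SD, cut at about 25% in these data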;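 note: inhibitors block binding of the rhodamine activity-based probe so polarization drops; 0% = enzyme with DMSO and 100% = wells lacking pPAFAH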
Target sequence (Q13093 whole entry, looked up): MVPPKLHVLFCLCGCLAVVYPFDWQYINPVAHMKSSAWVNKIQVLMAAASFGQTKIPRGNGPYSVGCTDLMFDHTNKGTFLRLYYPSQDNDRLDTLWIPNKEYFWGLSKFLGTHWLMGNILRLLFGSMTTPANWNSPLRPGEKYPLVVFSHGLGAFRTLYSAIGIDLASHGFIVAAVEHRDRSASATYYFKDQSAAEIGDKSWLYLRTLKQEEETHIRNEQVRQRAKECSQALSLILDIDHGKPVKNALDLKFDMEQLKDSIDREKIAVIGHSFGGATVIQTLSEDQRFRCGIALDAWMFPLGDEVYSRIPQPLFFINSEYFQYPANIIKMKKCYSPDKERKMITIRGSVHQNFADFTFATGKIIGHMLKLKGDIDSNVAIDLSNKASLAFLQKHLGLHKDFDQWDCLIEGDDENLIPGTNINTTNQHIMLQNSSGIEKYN
PME-1 primary: PME-1 (human) inhibition | recombinant PME-1, FP-Rh probe fluorescence polarization | inhibition, % at 5.9 µM | 0.53% of 320,000 active;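 active = inhibition above the campaign mean of all compounds plus 3 SD, cut at about 26% in these data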;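 note: competitive labeling of PME-1 active site by serine hydrolase directed probe; 0% = PME-1 with DMSO and 100% = wells lacking PME-1 enzyme; inhibitors block probe labeling so polarization falls and inhibition rises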
PAFAH2 inh: inhibitors of human PAFAH2. inhibition, % at 3.39 µM. recombinant PAFAH2, FP-rhodamine activity probe, fluorescence polarization. Q99487. 0.99% of 340,000 active;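 active = inhibition above the mean over all tested compounds plus 3 SD, cut at about 30% in these data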;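 note: inhibitors block probe labeling of enzyme so polarization drops; 0% = enzyme with DMSO and 100% = wells lacking PAFAH2 protein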
PAFAH1B2 FP inh: inhibitors of human PAFAH1B2; P68402; recombinant PAFAH1B2, FP-rhodamine activity probe, fluorescence polarization; inhibition, % at 3.39 µM; 1.2% of 340,000 active; AID 492953;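 active = inhibition above the mean of all tested compounds plus 3 SD, cut at about 24% in these data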;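 note: 0% = enzyme with DMSO and 100% = wells lacking PAFAH1B2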
PAFAH1B3 inh: inhibitors of human PAFAH1B3; 0.28% of 340,000 active; recombinant PAFAH1B3, FP-rhodamine probe, fluorescence polarization; inhibition, % at 3.39 µM; AID 492972;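 active = inhibition above the screen-wide average of all tested compounds plus 3 SD, cut at about 25% in these data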;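 note: 0% = enzyme with DMSO only and 100% = wells lacking PAFAH1B3 protein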
Target sequence (Q15102 whole entry, looked up): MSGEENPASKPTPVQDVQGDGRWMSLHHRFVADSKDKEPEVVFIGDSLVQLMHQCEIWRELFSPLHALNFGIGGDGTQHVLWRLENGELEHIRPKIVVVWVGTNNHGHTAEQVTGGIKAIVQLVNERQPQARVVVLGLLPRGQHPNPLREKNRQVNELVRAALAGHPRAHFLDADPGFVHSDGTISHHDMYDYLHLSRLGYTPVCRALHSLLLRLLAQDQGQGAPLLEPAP
Fam108B counter: blocks mouse Fam108B hydrolase in RBBP9 counter-screen; recombinant Fam108B, FP-Rh probe fluorescence polarization; inhibition, % at 9.51 µM; 0.33% of 300,000 active; AID 1947;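 active = inhibition above the screen mean inhibition plus 3 SD, computed separately per campaign, cut at about 18% in these data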;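 note: inhibitors lower polarization as less probe binds the enzyme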
PAFAH1B3 confirm: PAFAH1B3 (human) inhibition, confirmed; shares compounds with PAFAH1B3 inh; recombinant PAFAH1B3, FP-Rh activity-based probe, fluorescence polarization; inhibition, % at 3.39 µM; 30% of 390 active; AID 493032;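 active = average inhibition over triplicate runs above the hit cutoff set in the earlier primary screen, cut at about 25% in these data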;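 note: 0% = enzyme with DMSO and 100% = wells lacking PAFAH1B3 protein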
Numbers without * were called inactive; . = no result shown; ! = repeats disagree. Rows were chosen to be rich in hits. Some 2.9% of all compounds tested hit in one or more screens of this group.

SMILES | pPAFAH FP inh | PME-1 primary | PAFAH2 inh | PAFAH1B2 FP inh | PAFAH1B3 inh | Fam108B counter | PAFAH1B3 confirm
CC(C)(C)N(Cc1ccccc1)C(=O)COC(=O)CCN1C(=O)C2CC=CCC2C1=O (stereo unspecified) | . | . | 4 | 14 | 0 | . | .
COc1cccc(/C=C/C(=O)Nc2ccc3[nH]c(=O)[nH]c3c2)c1 | 12 | 3 | 4 | 2 | 0 | 6 | .
O=C1C(c2ccccc2)=[N+]([O-])c2ccccc21 | 5 | 6 | 18 | 5 | 28* | 7 | 13
CCCC(=O)NC1=C(Cl)C(=O)c2ccccc2C1=O | . | . | 20 | 6 | 38* | . | 14
O=c1c(O[C@@H]2O[C@H](CO)C(O)C2O)c(-c2ccc(O)c(O)c2)oc2cc(O)cc(O)c12 (stereo partly specified) | -2 | . | -16 | 11 | 26* | . | 25
CCNC1=C(Cl)C(=O)c2ccccc2C1=O | 4 | 10 | -1 | 4 | 17 | 3 | .
Cc1ccc(Cl)cc1NC(=O)COC(=O)C1CCCC1 | 6 | -2 | 28 | 11 | 4 | 0 | .
O=C1C(=NO)CCc2ccccc21 | . | . | 18 | 12 | 37* | . | 23
Cc1[nH][nH]c(=O)c1C(c1ccc(-c2cccc(Cl)c2)o1)c1c(C)[nH][nH]c1=O | 7 | 2 | 18 | 13 | 46* | 6 | 19
COc1ccc(S(=O)(=O)N2CCC(C(=O)N[C@@H](C)C(=O)NC3CCCC3)CC2)cc1 | 3 | -3 | 3 | 4 | 2 | -2 | .
O=C1NC(c2ccccc2)C(c2ccccc2)N1 (stereo unspecified) | . | . | 12 | 5 | 50* | . | 39*
O=[N+]([O-])c1ccc(S(=O)(=O)NCCCc2ccccc2)cc1 | 3 | -2 | . | . | . | -1 | .
COc1cc2sc3cc(NCCCN4CCOCC4)ccc3c(=O)c2cc1OC | 8 | . | 11 | 5 | 28* | . | 11
O=C(N=Nc1c(O)[nH]c2ccccc12)c1cc(NS(=O)(=O)c2cccs2)cc(NS(=O)(=O)c2cccs2)c1 | 12 | -18 | -1 | 0 | -14 | -23 | .
O=C(O)c1ccc(NC2=C(N3CCOCC3)C(=O)c3ccccc3C2=O)cc1 | -7 | 3 | 11 | 8 | 27* | 2 | 13
CCOC(=O)Nc1cccc(OCC(=O)Nc2ccc3c(c2)CCC3)c1 | 4 | . | 1 | 7 | 14 | . | .
Cn1c2c(c3ccccc31)CCSC2=O | -1 | -4 | -6 | 3 | 26* | 0 | 24
Cc1nnc(SC(C)C(=O)N(C)C2CCCCC2)n1N (stereo unspecified) | 2 | -3 | -5 | 2 | 7 | . | .
COc1ccc(S(=O)(=O)Nc2cc(SCC(=O)O)c(O)c3ccccc23)cc1 | 22 | 23 | 13 | 19 | 44* | 18 | 12
CC(=O)c1ccc2c(c1)c(C#N)c1ccccc1[n+]2[O-] | . | . | 1 | 4 | 4 | . | .
O=C(COC(=O)c1ccccc1O)Nc1cc(S(=O)(=O)N2CCCCCC2)ccc1Cl | 6 | 3 | 2 | 2 | 3 | . | .
C/C(=N/Nc1ccc([N+](=O)[O-])cc1)c1c[nH]c2ccccc12 | . | . | 3 | 10 | 36* | . | 16
O=c1c2cccc3c2c(nn1CN1CCOCC1)-c1ccccc1-3 | 4 | 7 | 7 | 8 | 26* | -1 | 36*
COC(=O)N/N=C1/C/C(=N\NC(=O)OC)c2ccccc21 | 4 | 2 | 18 | 3 | 38* | 0 | 16
CS(=O)(=O)N1CCc2cc(-c3csc(NC(=O)Cc4cccs4)n3)ccc21 | 16 | 0 | -6 | 3 | 36* | -7 | 5
SMILES | pPAFAH FP inh | PME-1 primary | PAFAH2 inh | PAFAH1B2 FP inh | PAFAH1B3 inh | Fam108B counter | PAFAH1B3 confirm
C[C@@H]1C=C(C(=O)NCc2nc3ccccc3[nH]2)O[C@H](OCc2ccc(CO)cc2)C1 | -4 | -3 | 7 | 4 | -2 | -5 | .
O=c1oc(-c2ccc(O)c(O)c2)cc2cc(O)cc(O)c12 | 10 | . | 8 | 3 | 28* | . | 28*
Cc1cccc(CSCc2ccc(C(=O)O)o2)c1 | 6 | -7 | 0 | 10 | 9 | 0 | .
Cc1ccc(S(=O)(=O)N2[C@@H](c3ccccc3)C(C(=O)O)=CC[C@H]2c2ccc3c(c2)OCO3)cc1 | 9 | -4 | -3 | 14 | 8 | -3 | .
Cc1ccc(S(=O)(=O)NC2CC(=O)N(c3ccc4c(c3)OCCO4)C2)cc1 (stereo unspecified) | 10 | 0 | 2 | 6 | 3 | -1 | .
CCCCOc1ccc(C(=O)OCC(=O)Nc2cc(C)c(C)cc2[N+](=O)[O-])cc1 | 5 | -2 | 12 | 0 | 1 | 0 | .
Cn1c(CCNC(=O)c2ccco2)nc2cc(NC(=O)c3ccccc3Cl)ccc21 | 4 | -2 | 5 | 0 | 2 | -1 | .
O=C(CSc1nccc(=O)[nH]1)N1CCc2ccccc2C1 | 7 | -5 | 2 | 4 | 28* | 2 | 5
Cc1ccc(NC2=CC(=O)C(=O)c3ccccc32)cc1 | 9 | 15 | 4 | 8 | 25* | 12 | 21
Oc1ccc(CCNc2c3ccccc3nc3ccccc23)cc1O | 18 | -25 | 14 | 15 | 40* | 18 | 33*
COc1ccc(C2CC3(O)NC(=O)C(C#N)(C3C)C2(C#N)C#N)cc1 (stereo unspecified) | 3 | -3 | . | . | . | 3 | .
COc1ccccc1-c1nnc2n1N=C(c1ccc(O)c(O)c1)CS2 | 17 | 8 | 17 | 7 | 30* | 10 | 23
CCOC(=O)CN(C(=O)CSc1nnc(Cc2ccccc2)n1-c1ccc(C)cc1)c1ccccc1 | 13 | -10 | 1 | 2 | 1 | 3 | .
CN(/N=C/c1cc(Br)cc(Br)c1O)c1cccc(C(F)(F)F)n1 | 21 | -2 | 6 | 7 | 8 | 2 | .
CCc1cc(/C(Cc2csc(C)n2)=N/O)c(O)cc1O | 8 | 16 | 8 | 13 | 29* | 11 | 23
COC(=O)CCC(=O)OC1(C)C(=O)C2=CN(CCc3ccccn3)C(c3ccc(OC)cc3)=CC2=C(Br)C1=O (stereo unspecified) | 20 | 2 | 13 | 1 | 30* | 1 | 4
Cc1ccc(S(=O)(=O)NC(=O)Nc2ccc(C)cc2C)cc1 | . | . | -5 | 5 | 28* | . | 7
CCOc1cc(OCC)cc(C(=O)O)c1 | 9 | 5 | 0 | 6 | 4 | -1 | .
O=Nc1c(O)c2ccccc2c2ccccc12 | 15 | 35* | 12 | 11 | 94* | 15 | 66*
